Drawing on PubChem BioAssay (NCATS), this text covers Potency for 7 molecules.

Results filed as inconclusive are left out. The source made the active and inactive calls. Unless noted, the call rests on the fitted dose curve; in most records, active means well fitted curve in the direction sought with a large enough effect; inconclusive means small, poorly fitted or top-dose-only effect, or another doubt; inactive means no such curve, though single readings can be large; an effect the other way counts as inactive or inconclusive.

Assay [1] is described as follows: qHTS for Inhibitors of the Functional Ribonucleoprotein Complex (vRNP) of Lymphocytic Choriomeningitis Arenaviruses (LCMV): Viability assay - alamar blue signal for LCMV Primary Screen (AID 1347085; calls by dose curve; tested in HEK293 reporter line; further: nearly all actives have a fitted effect of over 80% in size; further: potency means the concentration at half of the fitted maximal effect). The settings on record: alamar blue viability counter-screen, LCMV vRNP screen cells; series mostly up to 57.5 µM.
Assay [2] deals with Nucleoprotein (Lymphocytic choriomeningitis virus (strain Armstrong)) (UniProt P09992). As to the kind of experiment: qHTS for Inhibitors of the Functional Ribonucleoprotein Complex (vRNP) of Lymphocytic Choriomeningitis Arenaviruses (LCMV): LCMV Primary Screen - GLuc reporter signal (AID 1347086; calls by dose curve; further: nearly all actives have a fitted effect of over 70% in size). As to conditions: LCMV minigenome vRNP cell assay, Gaussia luciferase reporter; series mostly up to 57.5 µM. A general note: qHTS replaces the single test concentration by a dilution series.
Sequence of Nucleoprotein (Lymphocytic choriomeningitis virus (strain Armstrong)) (P09992 whole entry, looked up): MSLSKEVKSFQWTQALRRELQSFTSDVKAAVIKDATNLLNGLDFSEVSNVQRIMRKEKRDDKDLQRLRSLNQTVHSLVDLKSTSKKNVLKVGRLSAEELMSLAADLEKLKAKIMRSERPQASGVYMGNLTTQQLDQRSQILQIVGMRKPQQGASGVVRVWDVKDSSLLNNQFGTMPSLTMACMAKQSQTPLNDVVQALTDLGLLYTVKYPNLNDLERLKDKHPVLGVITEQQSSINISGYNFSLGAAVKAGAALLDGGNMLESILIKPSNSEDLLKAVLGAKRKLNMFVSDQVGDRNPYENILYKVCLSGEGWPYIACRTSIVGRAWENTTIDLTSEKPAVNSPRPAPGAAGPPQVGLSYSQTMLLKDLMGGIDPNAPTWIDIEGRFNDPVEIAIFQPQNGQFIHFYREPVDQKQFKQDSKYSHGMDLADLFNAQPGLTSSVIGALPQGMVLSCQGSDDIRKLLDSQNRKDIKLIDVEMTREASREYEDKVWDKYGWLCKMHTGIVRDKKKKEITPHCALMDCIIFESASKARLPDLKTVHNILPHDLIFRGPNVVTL

Assay [3] can be described thus: qHTS of pediatric cancer cell lines to identify multiple opportunities for drug repurposing: Primary screen for TC32 cells (AID 1347089). Further: nearly all actives have a fitted effect of over 60% in size. As to conditions: TC32 Ewing sarcoma viability, CellTiter-Glo luminescence, 48 h; series mostly up to 45.8 µM. The method in brief: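 Luminescent CellTiter-Glo read-out of metabolically active TC32 cells after 48 h compound exposure. Primary: MIPE 11-point, 0.78 nM–46 µM; NPC 8-point, 0.59 nM–46 µM. Confirmatory: 11-point dilutions.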

The nature of assay [4]: qHTS of pediatric cancer cell lines to identify multiple opportunities for drug repurposing: Primary screen for DAOY cells (AID 1347090). Further: nearly all actives have a fitted effect of over 55% in size. Further: potency means the concentration at half of the fitted maximal effect. As to conditions: DAOY medulloblastoma viability, CellTiter-Glo luminescence, 48 h; series mostly up to 46 µM. The method in brief: (§1)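 Eight- or eleven-point concentration series, 48 h treatment at 37 degrees C in growth media; readout CellTiter-Glo luminescence. Potency and efficacy were taken from the concentration-response curves.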

Assay [5] is described as follows: qHTS of pediatric cancer cell lines to identify multiple opportunities for drug repurposing: Primary screen for A673 cells (AID 1347092). Further: nearly all actives have a fitted effect of over 45% in size. Further: potency means the concentration at half of the fitted maximal effect. The settings on record: A673 Ewing sarcoma viability, CellTiter-Glo ATP luminescence, 48 h; series mostly up to 46 µM. The method in brief:
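A673 cells (500-1,000 cells/well in growth media) were pre-incubated 5 h at 37 degrees C, then exposed to compounds for 48 h. Viability was read as CellTiter-Glo luminescence; concentration-response curves came directly from the primary screen.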

Assay [6] is described as follows: qHTS of pediatric cancer cell lines to identify multiple opportunities for drug repurposing: Primary screen for SK-N-MC cells (AID 1347093). Further: potency means the concentration at half of the fitted maximal effect. As to conditions: SK-N-MC viability, CellTiter-Glo luminescence, 48 h; series mostly up to 46 µM. The method in brief: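 Metabolically active cells were quantified by ATP-dependent luminescence (CellTiter-Glo, 15 min at room temperature) following 48 h treatment. Cells had been plated at 500-1,000 per well and settled for 5 h beforehand.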

Assay [7] is described as follows: qHTS of pediatric cancer cell lines to identify multiple opportunities for drug repurposing: Primary screen for SJ-GBM2 cells (AID 1347091). The settings on record: SJ-GBM2 viability, CellTiter-Glo luminescence, 48 h; series mostly up to 46 µM. The method in brief: as §1
Assay [8] in a line: qHTS of pediatric cancer cell lines to identify multiple opportunities for drug repurposing: Primary screen for NB-EBc1 cells (AID 1347095). The settings on record: NB-EBc1 neuroblastoma viability, CellTiter-Glo luminescence, 48 h; series mostly up to 46 µM. The method in brief: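 Plated cells (500-1,000 per well, growth media) were allowed to settle for 5 hours, treated with compound dilutions for 48 hours, then lysed with CellTiter-Glo for 15 min at room temperature before luminescence reading.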

Turning to `CC1(C)O[C@@H]2[C@@H](CO[C@@]3(COS(N)(=O)=O)OC(C)(C)O[C@@H]23)O1`, the Potency entry in assay [1] and in assay [2] was “inactive” throughout.
For the molecule `NC12CC3CC(CC(C3)C1)C2`, the Potency result in assay [1] and in assay [2] was “inactive” in each case.
As to `c1ccc2c(c1)OCC(C1=NCCN1)O2` (centres undefined), in assay [3], the Potency entry was “inactive”. The Potency in assay [4] is 26.6 µM (active); in assay [5], 13.3 µM (active); in assay [6], 18.8 µM (active).
As to `CNS(=O)(=O)CCc1ccc2[nH]cc(C3CCN(C)CC3)c2c1`, in assay [2], the Potency entry is “inactive”.
On the same count and under the same terms, as for `CO[C@@]12[C@H](COC(N)=O)C3=C(C(=O)C(C)=C(N)C3=O)N1C[C@@H]1N[C@@H]12`, the entry is “inactive”.
As to `CNC(=O)N1N=C(c2ccc(N)cc2)c2cc3c(cc2CC1C)OCO3` (centres undefined), in assay [7], the Potency result is “inactive”. The Potency in assay [6] is 9.35 µM (active).
Turning to `CN(C)CCN(C)CCc1ccc(Cl)c(Cl)c1`, the Potency in assay [1] was 21.7 µM (active); in assay [6] it was 14.8 µM (active). Also, the Potency result in assay [3], in assay [4], in assay [7], in assay [5] and in assay [8] was “inactive” throughout.
